Results: the supplement of paper PMC6897291

How the values were obtained:
[1] = tested on: U-2932; assay: growth inhibition by drug alone (1 - RLU/untreated control) (fraction); higher = stronger inhibition; conditions: 177Lu-lilotomab satetraxetan 0 ug/ml
How it was run: (§1)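 Compound doses on the pre-printed Selleck Cambridge Cancer Compound library plates were 10/100 nM for RIVA cells and 10/1,000 nM for U-2932 cells, seeded at 3,000 cells/well. Before seeding, cells were washed after 18 h with or without a radiolabelled anti-CD37 antibody conjugate (~600 MBq/mg; 0.5 µg/ml RIVA, 1 µg/ml U-2932). Growth inhibition was derived from RealTime-Glo luminescence relative to untreated no-drug control wells. Readings were taken daily starting on day 3, each after 1 h at 37°C, and each well's RLU was divided by the mean of 48 such wells per plate and subtracted from 1.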

[2] = tested on: RIVA; assay: as above; conditions: 177Lu-lilotomab satetraxetan 0 ug/ml
How it was run: as §1

[3] = tested on: U-2932; assay: growth inhibition by drug plus 177Lu-lilotomab satetraxetan (1 - RLU/untreated control) (fraction); higher = stronger inhibition; conditions: 177Lu-lilotomab satetraxetan 1 ug/ml
How it was run: as §1

[4] = tested on: RIVA; assay: as above; conditions: 177Lu-lilotomab satetraxetan 0.5 ug/ml
How it was run: as §1

Structure (SMILES)	growth inhibition by drug alone ([1]; 10 nM, time (day): 3)	growth inhibition by drug alone ([1]; 10 nM, time (day): 4)	growth inhibition by drug alone ([1]; 10 nM, time (day): 5)	growth inhibition by drug alone ([1]; 10 nM, time (day): 6)	growth inhibition by drug alone ([1]; 1000 nM, time (day): 3)	growth inhibition by drug alone ([1]; 1000 nM, time (day): 4)	growth inhibition by drug alone ([1]; 1000 nM, time (day): 5)	growth inhibition by drug alone ([1]; 1000 nM, time (day): 6)	growth inhibition by drug alone ([2]; 10 nM, time (day): 3)	growth inhibition by drug alone ([2]; 10 nM, time (day): 4)	growth inhibition by drug alone ([2]; 10 nM, time (day): 5)	growth inhibition by drug alone ([2]; 10 nM, time (day): 6)	growth inhibition by drug alone ([2]; 100 nM, time (day): 3)	growth inhibition by drug alone ([2]; 100 nM, time (day): 4)	growth inhibition by drug alone ([2]; 100 nM, time (day): 5)	growth inhibition by drug alone ([2]; 100 nM, time (day): 6)	growth inhibition by drug plus 177Lu-lilotomab satetraxetan ([3]; 10 nM, time (day): 3)	growth inhibition by drug plus 177Lu-lilotomab satetraxetan ([3]; 10 nM, time (day): 4)	growth inhibition by drug plus 177Lu-lilotomab satetraxetan ([3]; 10 nM, time (day): 5)	growth inhibition by drug plus 177Lu-lilotomab satetraxetan ([3]; 10 nM, time (day): 6)	growth inhibition by drug plus 177Lu-lilotomab satetraxetan ([3]; 1000 nM, time (day): 3)	growth inhibition by drug plus 177Lu-lilotomab satetraxetan ([3]; 1000 nM, time (day): 4)	growth inhibition by drug plus 177Lu-lilotomab satetraxetan ([3]; 1000 nM, time (day): 5)	growth inhibition by drug plus 177Lu-lilotomab satetraxetan ([3]; 1000 nM, time (day): 6)	growth inhibition by drug plus 177Lu-lilotomab satetraxetan ([4]; 10 nM, time (day): 3)	growth inhibition by drug plus 177Lu-lilotomab satetraxetan ([4]; 10 nM, time (day): 4)	growth inhibition by drug plus 177Lu-lilotomab satetraxetan ([4]; 10 nM, time (day): 5)	growth inhibition by drug plus 177Lu-lilotomab satetraxetan ([4]; 10 nM, time (day): 6)	growth inhibition by drug plus 177Lu-lilotomab satetraxetan ([4]; 100 nM, time (day): 3)	growth inhibition by drug plus 177Lu-lilotomab satetraxetan ([4]; 100 nM, time (day): 4)	growth inhibition by drug plus 177Lu-lilotomab satetraxetan ([4]; 100 nM, time (day): 5)	growth inhibition by drug plus 177Lu-lilotomab satetraxetan ([4]; 100 nM, time (day): 6)
Nc1ncn([C@H]2C[C@H](O)[C@@H](CO)O2)c(=O)n1 [Decitabine]	0.1	0.0737	-0.0105	-0.0724	-0.215	0.144	0.37	0.544	0.201	0.0484	-0.0488	-0.367	0.168	0.0495	-0.00108	-0.0694	0.0943	0.11	0.126	0.167	0.13	0.49	0.632	0.753	0.474	0.558	0.569	0.567	0.496	0.556	0.566	0.53
Cn1cncc1[C@@](N)(c1ccc(Cl)cc1)c1ccc2c(c1)c(-c1cccc(Cl)c1)cc(=O)n2C [Tipifarnib (Zarnestra)]	0.0908	0.0396	0.00741	-0.0584	0.757	0.8	0.836	0.863	-0.055	-0.241	-0.428	-0.678	-0.0203	-0.124	-0.267	-0.517	0.0185	0.0674	0.106	0.1	0.777	0.805	0.847	0.882	0.37	0.421	0.452	0.489	0.482	0.521	0.511	0.536
CCOc1ccc(Cc2cc([C@@H]3O[C@H](CO)[C@@H](O)[C@H](O)[C@H]3O)ccc2Cl)cc1 [Dapagliflozin]	0.142	0.11	-0.0277	-0.0754	0.0652	0.0655	0.0265	-0.143	0.0261	0.0489	-0.0941	-0.357	-0.159	-0.0453	-0.0994	-0.161	0.0831	0.139	0.185	0.224	0.0836	0.124	0.161	0.282	0.595	0.635	0.644	0.658	0.517	0.574	0.572	0.572
Cc1ccc([C@@H]2O[C@H](CO)[C@@H](O)[C@H](O)[C@H]2O)cc1Cc1ccc(-c2ccc(F)cc2)s1 [Canagliflozin]	-0.0178	-0.0268	-0.0429	0.0177	-0.0399	0.00599	-0.0361	-0.0715	-0.0859	-0.106	-0.126	-0.215	0.00364	-0.0271	-0.0583	-0.103	0.00296	0.0208	0.0301	0.162	-0.0686	0.0117	0.0289	0.0944	0.342	0.476	0.499	0.519	0.383	0.437	0.439	0.418
CC(C)n1c(/C=C/C(O)CC(O)CC(=O)O)c(-c2ccc(F)cc2)c2ccccc21 (centres undefined) [Fluvastatin sodium (Lescol)]	0.0449	-0.0165	-0.0177	0.0304	-0.0194	-0.0389	-0.0543	0.0255	-0.148	-0.159	-0.189	-0.293	-0.27	-0.311	-0.385	-0.508	-0.0533	0.0114	0.0651	0.148	0.00838	0.0135	0.0456	0.221	0.511	0.544	0.565	0.555	0.516	0.511	0.53	0.525
Cc1cccc(-c2nn3c(c2-c2ccnc4ccc(C(N)=O)cc24)CCC3)n1	-0.0698	-0.0435	-0.0298	0.0787	-0.0166	-0.0114	-0.0422	-0.0441	-0.233	-0.26	-0.269	-0.342	-0.0721	-0.126	-0.16	-0.229	-0.116	-0.0664	-0.0409	0.0836	0.0167	0.0206	-0.00167	0.117	0.371	0.487	0.502	0.523	0.372	0.444	0.459	0.437
CC(C)C[C@H](NC(=O)CNC(=O)c1cc(Cl)ccc1Cl)B(O)O	-0.0591	-0.0376	0.0132	0.111	0.983	0.984	0.984	0.985	-0.217	-0.196	-0.201	-0.298	0.177	0.166	0.0904	-0.0331	-0.0412	-0.00704	0.027	0.197	0.984	0.985	0.985	0.987	0.38	0.491	0.522	0.525	0.656	0.686	0.668	0.59
